Bioassay records as filed in PubChem.
TEAD-YAP block: TEAD-YAP interaction inhibition, primary screen, TEAD-YAP interaction inhibitor project, luminescence, HEK-TIYL cells; TEAD-Gal4/YAP UAS-luciferase luminescence; AID 1259422, 2018; 640,000 tested, 1.4% active; inhibition, % at 9.12 µM; in the data active = inhibition above about 32%;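 also: 0% = median of test compound wells and 100% = reference inhibitor wells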
GPR151 activ: activators of human GPR151, primary screen, cell-based, PathHunter beta-arrestin, luminescence | G-protein coupled receptor 151 (Homo sapiens), Q8TDV0 | PathHunter beta-arrestin GPR151 cells | activation, % at 11.2 µM | 650,000 tested, 1% active; in the data active = activation above about 4.9%;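 also: 0% = median of compound wells and 100% = cells with positive control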
Target sequence (Q8TDV0 whole entry, looked up): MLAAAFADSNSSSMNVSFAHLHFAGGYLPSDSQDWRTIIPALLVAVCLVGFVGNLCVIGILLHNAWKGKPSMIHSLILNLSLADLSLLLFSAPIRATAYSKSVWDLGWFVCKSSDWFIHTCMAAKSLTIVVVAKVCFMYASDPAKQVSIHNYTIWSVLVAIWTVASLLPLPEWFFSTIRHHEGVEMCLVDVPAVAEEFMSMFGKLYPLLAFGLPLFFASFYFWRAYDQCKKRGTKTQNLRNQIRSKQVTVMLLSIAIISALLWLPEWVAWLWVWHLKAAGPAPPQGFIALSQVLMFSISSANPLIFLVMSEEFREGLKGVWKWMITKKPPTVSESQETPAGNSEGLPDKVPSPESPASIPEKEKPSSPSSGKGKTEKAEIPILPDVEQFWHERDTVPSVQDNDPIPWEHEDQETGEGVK
FBW7 act: FBW7 E3 ligase activators, primary screen, biochemical, AlphaScreen, human; AID 1259310, 2017; AlphaScreen FBW7–phospho-cyclin E peptide binding, activator screen; normalized activity (activation), % at 26.1 µM; 650,000 tested, 0.13% active; F-box/WD repeat-containing protein 7 (Homo sapiens), Q969H0; in the data active = normalized activity above about 1.9%;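 also: purified mutant Fbw7 with reduced substrate affinity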
MITF primary: MITF inhibitors, primary screen, biochemical, AlphaScreen, human; Microphthalmia-associated transcription factor (Homo sapiens), O75030; AlphaScreen MITF homodimerization, bead proximity signal; inhibition, % at 2.6 µM; 650,000 tested, 0.91% active; in the data active = inhibition above about 50%;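 also: 0% = vehicle wells with protein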
GPR151 conf act: GPR151 activators, triplicate retest, confirmation, cell-based, PathHunter beta-arrestin, luminescence. shares compounds with GPR151 activ. GPR151 PathHunter beta-arrestin cells, 90 min; % of EA-reagent control over plate median. activation, % at 11.2 µM. 6,700 tested, under 10 active. AID 1508609, 2020;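 active = mean percent activation across replicates above the confirmation screen cutoff of 4.91%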
GPR119 counter: GPR119 activators in beta-arrestin cells, counter-screen for GPR151 activator project, cell-based, PathHunter beta-arrestin, luminescence, triplicate; activation, % at 11.2 µM; 6,700 tested, 0.3% active; 90 min; 0 = compound-well median, 100 = enzyme-acceptor control; shares compounds with GPR151 activ;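 active = mean percent activation in the counterscreen above 29.09%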;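 also: counterscreen on off-target GPR119 to flag nonselective hits from the GPR151 activator screen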
The depositor's hits bear a star; . = no result shown; ! = not active in a repeat. A selection: hits, their analogues and other compounds. The true share with any hit is near 3.5%.

SMILES	TEAD-YAP block	GPR151 activ	FBW7 act	MITF primary	GPR151 conf act	GPR119 counter
CC(=O)N1CCc2cc(C(=O)CN3CC(C)CC(C)C3)ccc21 (configuration not stated)	-1	6.2*	0	12	-1	-14
O=C1NC(=S)S/C1=C/c1cccc(C(=O)O)c1	4	-8	0	4	.	.
Cc1ccc(Cn2ccnc2SCC(=O)Nc2ccccc2F)cc1	5	8.6*	0	-2	0	-9
O=C(CCC(=O)Nc1ccc(Br)cc1)N/N=C/c1cccs1	-6	6.0*	0	-2	0	-18
O=CN1CCc2c([nH]c3cc(F)ccc23)C12CCN(CCc1cccs1)CC2	-12	3	0	-6	.	.
COc1ccc(S(=O)(=O)NC2CCCCC2)cc1I	-9	1	0	-2	.	.
CCOC(=O)C1C(=O)NC(SCC(=O)Nc2ccc(Cl)cc2)=C(C#N)C1c1ccccc1Cl (configuration not stated)	19	0	1	13	.	.
Oc1ccccc1/C=C/c1nc(-c2ccccc2O)n(-c2ccccc2)n1	-5	1	0	-5	.	.
CN1CCc2c1nc1ccccc1c2NC(=O)C12CC3CC(CC(C3)C1)C2	2	1	0	12	.	.
CCOCCOC(=O)C1=C(C)NC2=C(C(=O)CCC2)C1c1ccc(F)c(F)c1 (configuration not stated)	7	12*!	0	6	1	17
CCOC(=O)C(=CNc1cc(C)nn1-c1ccccc1)C(=O)OCC	0	6.6*	0	0	-1	-10
CC(=O)OCC1OC(OC(C)(C)C)C(OC(C)=O)C(OC(C)=O)C1OC(C)=O (configuration not stated)	4	1	0	2	.	.
CC(=O)OC(c1ccccc1)C1CCCCC1Cl (configuration not stated)	1	-1	0	-6	.	.
CCC(Sc1c[nH]c2ccccc12)C(=O)O (configuration not stated)	-5	5.5*	0	-2	0	0
Cc1cnc(Nc2ccncc2)nc1NCCOc1ccccc1	2	-2	1	2	.	.
Cc1cc(C)cc(OCc2nc(-c3ccccc3Cl)no2)c1	6	0	0	-4	.	.
CCc1cc(OCCCN2CCNCC2)ccc1Cl	-5	1	0	4	.	.
O=C(CSc1nc2ccc(Nc3nc(N4CCOCC4)nc(N4CCOCC4)n3)cc2s1)NC1CC1	0	9.3*	0	-1	1	12
COc1ccc(-c2nc(NCCN(C(C)C)C(C)C)nc(OC)n2)cc1	7	-3	0	-1	.	.
COc1ccc(C(=O)Nc2ccc(C(=O)NCCc3ccccc3)cc2)cc1	-6	5.2*	0	9	0	-4
Cc1ccc(C2CC(c3cccs3)=NN2C(=O)CSc2nnc(CNC(=O)c3ccc([N+](=O)[O-])cc3)n2Cc2ccccc2)cc1 (configuration not stated)	6	2	0	-11	.	.
COc1ccc(N2C3=C(C(=O)CC(C)(C)C3)C(c3ccccc3)C3=C2c2ccccc2C3=O)cc1 (configuration not stated)	-6	5.6*	0	-8	0	-5
O=C(NC(c1ccccc1)c1ccco1)C1CCN(C(=O)c2cccs2)CC1 (configuration not stated)	5	-1	0	9	.	.
CCOC(=O)C1CCC(CN(Cc2ccccc2C)S(=O)(=O)c2ccc(F)cc2)CC1 (configuration not stated)	-2	0	1	9	.	.
CCC(C)N(C(=O)c1ccc([N+](=O)[O-])cc1)C(C)CC (configuration not stated)	2	-2	0	-18	.	.
SMILES	TEAD-YAP block	GPR151 activ	FBW7 act	MITF primary	GPR151 conf act	GPR119 counter
CCOC(=O)c1c(N)sc(-c2ccccc2)c1C	-40	6.2*	0	1	0	-2
Cc1cccc(C)c1-n1c(SCC#N)nc2c(sc(=S)n2-c2c(C)cccc2C)c1=O	10	2	0	4	.	.
O=S(=O)(Nc1ccc(Br)cc1)c1ccc(Cc2ccc(S(=O)(=O)Nc3ccc(Br)cc3)cc2)cc1	-6	1	0	1	.	.
CC(C)(C)C(=O)N1CCCC(c2nc3c(nnn3Cc3ccccc3)c(=O)[nH]2)C1 (configuration not stated)	-9	2	0	6	.	.
COC(=O)C(C)Oc1ccc(/C=C2\Oc3cc(OC)ccc3C2=O)cc1OC (configuration not stated)	4	8.8*	0	-4	0	10
COc1cc(C(=O)OC(c2ccc3c(c2)OCO3)c2nccc3ccccc23)cc(OC)c1OC (configuration not stated)	-8	-1	0	-8	.	.
O=S(=O)(c1cccc2ccccc12)N1CCN(c2ccc(F)cc2)CC1	-5	19*	0	0	0	-6
CC1CCCC(C)N1C(=O)Cn1nnc2c(cnn2-c2ccc(F)cc2)c1=O (configuration not stated)	-8	0	0	-4	.	.
Cn1c(SCC(=O)c2cccc(Br)c2)nnc1-c1ccccn1	-2	4.9*	0	-2	0	2
COC(=O)c1nc(N)sc1-c1ccc(Cl)c(Cl)c1	-1	7.6*	0	2	0	-4
CC(=O)NC(c1ccco1)c1cc(Cl)c2cccnc2c1O (configuration not stated)	32	15*	0	76*	0	-8
CCN1C(=O)/C(=C\c2cccs2)SC1=S	6	0	0	-11	.	.
COc1ccc(S(=O)(=O)N2CCC(N3CCCCC3)CC2)cc1OC	-2	6.3*	0	-8	-1	-14
Cc1noc(/C=C/c2cccs2)c1S(=O)(=O)N1CCCC(C(=O)N2CCCC2)C1 (configuration not stated)	-6	0	0	-2	.	.
Cc1c(Cl)cccc1NC(=O)c1ccc(N2C(=O)c3ccccc3C2=O)cc1	-8	7.0*	0	-6	1	3
C=CCNC(=S)NNC(=O)COc1ccc2cc(Br)ccc2c1	-74	9.7*	0	-10	0	-4
CCNC(=O)c1sc2cc(C)ccc2c1Cl	-28	6.4*	0	9	-1	-5
CO[C@H]1/C=C/O[C@@]2(C)Oc3c(C)c(O)c4c(O)c(c(/C=N\N5CCN(C)CC5)c(O)c4c3C2=O)NC(=O)/C(C)=C\C=C\C(C)[C@H](O)[C@@H](C)[C@@H](O)[C@@H](C)[C@@H](OC(C)=O)[C@@H]1C (some centres not stated)	2	-1	0	-14	.	.
O=[N+]([O-])c1cnc(Nc2ccc(S(=O)(=O)Nc3nccs3)cc2)c([N+](=O)[O-])c1	0	1	0	9	.	.
CCCN(CCC)S(=O)(=O)c1ccc(C(=O)Nc2nc(-c3ccc(OC)cc3OC)cs2)cc1	-4	0	0	2	.	.
